Measured values from PubChem BioAssay AID1159580 (chemical genetic matrix, 2015).
About 2,000 (36%) of roughly 5,500 compounds were called active. Roughly 18% stayed inconclusive and do not appear here. Rule as the data show it: active = normalized growth mostly below about 0.91 (no sharp cut-off); inconclusive = no clear call, values can overlap the other calls; inactive = mostly above about 0.92. The list shows a part of the results.

Assay: chemical genetic growth profiling, strain panel (AID 1159580);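 also: tested at 20 µM; growth read once vehicle control cultures reached saturation at 30 °C; 1 = growth at the plate median or of vehicle wells; lower values mean less growth of the strain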
Conditions: growth OD

Measured: normalized growth

CC(=O)[C@H]1CCC2C3C[C@H](C)C4=CC(=O)CC[C@]4(C)C3[C@@H](O)C[C@@]21C (some centres undefined)
inactive: S. cerevisiae deletion strains, locus YJR075W, strain HOC1, active compounds read low 0.993 | S. cerevisiae deletion strains, locus YKL009W, strain mrt4, active compounds read low 0.991 | S. cerevisiae deletion strains, locus YKL068W, active compounds read low 0.977 | S. cerevisiae deletion strains, locus YKL085W, strain MDH1 (second series), active compounds read low 0.96 | S. cerevisiae deletion strains, locus YKL085W, strain MDH1, active compounds read low 0.96 | S. cerevisiae deletion strains, locus YKL160W, strain elf1, active compounds read low 0.956 | S. cerevisiae deletion strains, locus YKL190W, strain CNB1, active compounds read low 0.989 | S. cerevisiae deletion strains, locus YKR001C, strain vps1, active compounds read low 0.998 | S. cerevisiae deletion strains, locus YKR026C, strain gcn3, active compounds read low 0.986 | S. cerevisiae deletion strains, locus YKR091W, strain srl3, active compounds read low 0.977 | S. cerevisiae deletion strains, locus YLL001W, strain dnm1, active compounds read low 0.947 | S. cerevisiae deletion strains, locus YLL026W, active compounds read low 0.99 | S. cerevisiae deletion strains, locus YLL041C, strain sdh2, active compounds read low 0.983 | S. cerevisiae deletion strains, locus YLR027C, strain aat2, active compounds read low 0.996 | S. cerevisiae deletion strains, locus YLR039C, strain RIC1, active compounds read low 0.785 | S. cerevisiae deletion strains, locus YLR058C, strain SHM2, active compounds read low 0.98 | S. cerevisiae deletion strains, locus YLR102C, strain apc9, active compounds read low 0.975 | S. cerevisiae deletion strains, locus YLR113W, strain HOG1, active compounds read low 0.993 | S. cerevisiae deletion strains, locus YLR221C, strain rsa3, active compounds read low 0.945 | S. cerevisiae deletion strains, locus YLR258W, strain gsy2, active compounds read low 0.986 | S. cerevisiae deletion strains, locus YLR262C, strain YPT6 (second series), active compounds read low 0.95 | S. cerevisiae deletion strains, locus YLR262C, strain YPT6, active compounds read low 0.901 | S. cerevisiae deletion strains, locus YLR268W, strain sec22, active compounds read low 0.995 | S. cerevisiae deletion strains, locus YLR320W, strain mms22, active compounds read low 0.961 | S. cerevisiae deletion strains, locus YLR330W, strain CHS5, active compounds read low 0.988 | S. cerevisiae deletion strains, locus YLR342W, strain FKS1 (second series), active compounds read low 0.99 | S. cerevisiae deletion strains, locus YLR342W, strain FKS1, active compounds read low 0.972 | S. cerevisiae deletion strains, locus YLR357W, strain rsc2, active compounds read low 0.948 | S. cerevisiae deletion strains, locus YLR370C, strain arc18, active compounds read low 0.959 | S. cerevisiae deletion strains, locus YLR371W, strain rom2, active compounds read low 0.978 | S. cerevisiae deletion strains, locus YLR384C, strain iki3, active compounds read low 0.987 | S. cerevisiae deletion strains, locus YLR418C, strain cdc73, active compounds read low 0.97 | S. cerevisiae deletion strains, locus YML016C, strain PPZ1, active compounds read low 0.994 | S. cerevisiae deletion strains, locus YML032C, strain rad52, active compounds read low 1.01 | S. cerevisiae deletion strains, locus YML120C, strain ndi1, active compounds read low 0.95 | S. cerevisiae deletion strains, locus YML124C, strain tub3, active compounds read low 0.98 | S. cerevisiae deletion strains, locus YMR058W, strain fet3, active compounds read low 0.989 | S. cerevisiae deletion strains, locus YMR078C, strain ctf18, active compounds read low 0.96 | S. cerevisiae deletion strains, locus YMR125W, strain sto1, active compounds read low 0.954 | S. cerevisiae deletion strains, locus YMR129W, active compounds read low 0.983 | S. cerevisiae deletion strains, locus YMR205C, strain PFK2, active compounds read low 0.938 | S. cerevisiae deletion strains, locus YMR223W, strain ubp8, active compounds read low 0.953 | S. cerevisiae deletion strains, locus YMR231W, strain pep5, active compounds read low 0.989 | S. cerevisiae deletion strains, locus YMR307W, strain GAS1, active compounds read low 1.04 | S. cerevisiae deletion strains, locus YNL067W, strain RPL9B, active compounds read low 0.99 | S. cerevisiae deletion strains, locus YNL071W, strain lat1, active compounds read low 0.973 | S. cerevisiae deletion strains, locus YNL153C, strain GIM3, active compounds read low 0.997 | S. cerevisiae deletion strains, locus YNL183C, strain NPR1, active compounds read low 0.931 | S. cerevisiae deletion strains, locus YNL209W, strain ssb2, active compounds read low 0.994 | S. cerevisiae deletion strains, locus YNL233W, strain BNI4, active compounds read low 1 | S. cerevisiae deletion strains, locus YNL248C, strain rpa49, active compounds read low 0.985 | S. cerevisiae deletion strains, locus YNL250W, strain rad50, active compounds read low 0.961 | S. cerevisiae deletion strains, locus YNL271C, strain bni1, active compounds read low 0.972 | S. cerevisiae deletion strains, locus YNL298W, strain CLA4, active compounds read low 0.986 | S. cerevisiae deletion strains, locus YNL307C, strain MCK1, active compounds read low 0.976 | S. cerevisiae deletion strains, locus YNL322C, strain KRE1 (second series), active compounds read low 0.982 | S. cerevisiae deletion strains, locus YNR049C, strain mso1, active compounds read low 0.985 | S. cerevisiae deletion strains, locus YNR052C, strain pop2, active compounds read low 0.986 | S. cerevisiae deletion strains, locus YOL006C, strain TOP1, active compounds read low 0.931 | S. cerevisiae deletion strains, locus YOL012C, strain htz1 1.85 | S. cerevisiae deletion strains, locus YOL147C, strain pex11, active compounds read low 0.986 | S. cerevisiae deletion strains, locus YOR001W, strain rrp6, active compounds read low 1.03 | S. cerevisiae deletion strains, locus YOR061W, strain CKA2, active compounds read low 0.982 | S. cerevisiae deletion strains, locus YOR069W, strain VPS5, active compounds read low 0.991 | S. cerevisiae deletion strains, locus YOR070C, strain gyp1, active compounds read low 0.986 | S. cerevisiae deletion strains, locus YOR080W, strain dia2, active compounds read low 0.984 | S. cerevisiae deletion strains, locus YOR083W, strain WHI5, active compounds read low 0.972 | S. cerevisiae deletion strains, locus YOR106W, strain vam3, active compounds read low 0.955 | S. cerevisiae deletion strains, locus YOR136W, strain idh2, active compounds read low 1 | S. cerevisiae deletion strains, locus YOR144C, strain elg1, active compounds read low 0.992 | S. cerevisiae deletion strains, locus YOR184W, strain ser1, active compounds read low 0.962 | S. cerevisiae deletion strains, locus YOR231W, strain MKK1, active compounds read low 0.977 | S. cerevisiae deletion strains, locus YOR265W, strain rbl2, active compounds read low 0.988 | S. cerevisiae deletion strains, locus YOR270C, strain vph1, active compounds read low 0.933 | S. cerevisiae deletion strains, locus YOR290C, strain snf2, active compounds read low 0.895 | S. cerevisiae deletion strains, locus YOR316C, strain cot1, active compounds read low 0.979 | S. cerevisiae deletion strains, locus YPL051W, strain arl3, active compounds read low 0.983 | S. cerevisiae deletion strains, locus YPL055C, strain LGE1, active compounds read low 0.991 | S. cerevisiae deletion strains, locus YPL078C, strain atp4, active compounds read low 0.96 | S. cerevisiae deletion strains, locus YPL106C, strain sse1, active compounds read low 0.968 | S. cerevisiae deletion strains, locus YPL240C, strain hsp82, active compounds read low 0.989 | S. cerevisiae deletion strains, locus YPL241C, strain CIN2, active compounds read low 0.995 | S. cerevisiae deletion strains, locus YPL256C, strain CLN2, active compounds read low 0.983 | S. cerevisiae deletion strains, locus YPR119W, strain clb2, active compounds read low 0.978 | S. cerevisiae deletion strains, locus YPR141C, strain kar3, active compounds read low 0.961 | S. cerevisiae deletion strains, locus YPR163C, strain tif3, active compounds read low 0.987 | S. cerevisiae deletion strains, locus YPR167C, strain met16, active compounds read low 0.984 | S. cerevisiae deletion strains, strain wtn01, active compounds read low 0.983 | S. cerevisiae strains, strain wild type, active compounds read low 0.994
